Rows were chosen to be rich in hits. Some 1.7% of all compounds tested hit in one or more screens of this group.
TRHR ag – qHTS for Small Molecule Agonists and Allosteric Enhancers of Human TRH Receptor: Primary Screen for Agonists; TRHR cells, calcium flux fluo-8, FDSS agonist mode; activation, % at 2 µM; hit rate 0.18% among 360,000; AID 493084, 2011; in the data active = activation above about 30%; also: 0% is about no effect
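Agonist-mode FDSS calcium read (Ex 480/Em 530, 1 s cycles) in 1536-well TRHR cells with fluo-8 dye, after 10-cycle baseline and 23 nL compound addition; TRH at EC20 (10 nM final) added afterwards for the enhancer phase.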
hERG WT inh – qHTS for Inhibitors of KCHN2 3.1: Wildtype qHTS; Voltage-gated inwardly rectifying potassium channel KCNH2 (Homo sapiens), Q12809; U2OS, BacMam KCNH2, thallium flux FluxOr; stronger effect = lower value; activity change, % at 1.84 µM; hit rate 0.37% among 340,000;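 active = maximum activity change below -70%; inconclusive = maximum activity change between -70% and -50%; inactive = maximum activity change above -50%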; also: % is scaled to controls: 0 for no effect and ±100 for the full control effect
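U2OS cells transduced with wild-type KCNH2 virus are loaded with FluxOr dye for 45 min, and thallium flux is measured in kinetic reads before and after stimulation buffer. Rate constants are normalized to DMSO controls.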
TRPML1 blocker – qHTS for Inhibitors of the Human Mucolipin Transient Receptor Potential 1 (TRPML1); Mucolipin-1 (Homo sapiens), Q9GZU1; AID 624415, 2012; TRPML1-inducible cells, Ca2+ dye fluorescence, FDSS; stronger effect = lower value; inhibition of EC80 agonist-evoked calcium signal; hit rate 0.02% among 390,000; activity change, negative = inhibition, % (test concentration not listed); in the data active = activity change below about -50%; inconclusive = between about -30% and that limit;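 also: stimulus is agonist 54-4 at its EC80 concentration; % is scaled to controls: 0 for no effect and ±100 for the full control effect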
Target sequence (Q9GZU1 whole entry, looked up): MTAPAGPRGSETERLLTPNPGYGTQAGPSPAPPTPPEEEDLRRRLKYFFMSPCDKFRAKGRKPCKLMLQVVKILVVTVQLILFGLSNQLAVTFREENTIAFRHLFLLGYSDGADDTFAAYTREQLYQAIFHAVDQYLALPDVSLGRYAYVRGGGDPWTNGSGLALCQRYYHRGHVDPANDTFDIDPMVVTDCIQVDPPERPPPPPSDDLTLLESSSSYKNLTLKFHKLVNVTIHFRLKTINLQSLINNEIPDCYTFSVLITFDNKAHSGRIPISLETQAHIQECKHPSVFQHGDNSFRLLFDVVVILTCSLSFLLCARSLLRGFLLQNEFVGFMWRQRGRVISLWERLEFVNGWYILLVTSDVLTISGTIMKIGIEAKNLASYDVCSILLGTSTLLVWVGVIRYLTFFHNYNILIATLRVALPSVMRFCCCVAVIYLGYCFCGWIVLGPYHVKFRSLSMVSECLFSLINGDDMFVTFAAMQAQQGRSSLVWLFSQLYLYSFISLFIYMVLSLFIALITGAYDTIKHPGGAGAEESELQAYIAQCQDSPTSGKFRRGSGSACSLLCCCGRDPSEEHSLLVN
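Tet-induced TRPML1-DL cells loaded with Ca8 no-wash calcium dye were read kinetically on FDSS. Compound addition was followed by EC80 agonist 54-4 (4 uM final); inhibition was read over 110 s.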
KCNH2 3.1 block – qHTS for Inhibitors of KCHN2 3.1: Mutant qHTS | hit rate 0.95% among 340,000 | Potassium voltage-gated channel subfamily H member 2, brain isoform KCNH2 3.1 (human) | activity change, % (tested at about 1.8 µM) | U2OS KCNH2 3.1, thallium flux FluxOr; stronger effect = lower value;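 active = maximum activity change below -70%; inconclusive = maximum activity change from -70% to -50%; inactive = maximum activity change above -50%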;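 also: thallium influx rate constant from kinetic fluorescence after stimulation buffer; % is scaled to controls: 0 for no effect and ±100 for the full control effect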
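Virally transduced U2OS (3.1 isoform, 4 h infection in dark at RT) → overnight 37 C → FluxOr + Red40 in HBSS/HEPES, 45 min → stimulation buffer, 2 min kinetic read → rate constant vs DMSO controls.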
TRHR enhancer – qHTS for Small Molecule Agonists and Allosteric Enhancers of Human TRH Receptor: Primary Screen for Enhancers; Thyrotropin-releasing hormone receptor (Homo sapiens), P34981; hit rate 0.66% among 360,000; TRHR cells, fluo-8 calcium fluorescence, EC20 TRH enhancement; enhancement, % at 2 µM; in the data active = enhancement above about 30%; also: 0% is about no effect
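Enhancer read-out: after compound pinning and an initial kinetic agonist-mode read, an EC20 of TRH (10 nM final) was injected and fluo-8 calcium signal (Ex 480/Em 530) followed at 1 s/cycle for 100 cycles in TRHR-expressing cells.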
TRPML1 ag – qHTS for Agonists of the Human Mucolipin Transient Receptor Potential 1 (TRPML1); TRPML1-expressing cells, Ca2+ dye fluorescence, FDSS; activation, % (no concentration beside the values); hit rate 0.12% among 410,000; in the data active = activation above about 50%; inconclusive = mostly about 30% to 49%; also: 0% is about no effect
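TRPML1-DL cells, Tet-induced overnight (~16 h, 37 degrees C), loaded 45-90 min at room temperature with Ca8 no-wash calcium dye plus quencher. FDSS fluorescence: 10 s baseline, compound pin-transfer, 110 s agonist read, then EC80 54-4 (4uM final) and 110 s antagonist read.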
Starred values were filed as active, the others as inactive; ? = inconclusive; . = no result given.

SMILES	TRHR ag	hERG WT inh	TRPML1 blocker	KCNH2 3.1 block	TRHR enhancer	TRPML1 ag
COc1cc2c(-c3cc(F)cc(F)c3)c(-c3ccsc3)oc(=O)c2cc1OC	-0.4	-3.4	-13.5	-106.1*	3.7	1.2
Cc1c(Cl)cccc1-n1c(SCC(=O)NCc2ccccc2)nc2n[nH]c(C)c2c1=N	-0.7	.	20.9	.	42.2*	1.9
CCc1c(C)nc(SCC(=O)CC(=O)OC(C)C)c(C#N)c1C	0.0	6.5	2.1	-12.3	0.3	51.3*
Cc1sc2ncnc(N/N=C/c3cccc(O)c3)c2c1C	0.3	-11.5	-8.7	9.0	1.8	-1.8
CCOc1nc(OCC)c2[nH]c(C(=O)O)c(Br)c2n1	.	16.2	16.9	7.0	.	0.4
Cc1ccc(C2CCN(C(=O)c3cnn(-c4ccc(C)cc4)c3C3CCN(C(=O)OC(C)(C)C)CC3)C2)cc1 (centres undefined)	-2.0	.	9.1	.	6.5	-0.2
COc1cccc(COCCN2CCN(S(=O)(=O)c3ccccc3)CCC2=O)c1	.	.	5.2	.	.	0.3
Cc1cccc(N2CCN(C(=O)c3ccc4c(c3)CCN4S(C)(=O)=O)CC2)c1C	-0.1	-1.2	6.4	1.9	5.8	-0.8
O=C(Nc1cc(C(F)(F)F)ccc1Cl)C(O)Cc1ccccc1 (centres undefined)	-1.4	.	.	.	2.4	.
COc1ccc(F)cc1-c1cc(NC(C)=O)c2ncc(-c3cccc(C(F)(F)F)c3)n2c1	.	.	.	.	.	-0.8
CC(C)c1cc2c(s1)c1cnn(Cc3ccccc3F)c(=O)c1n2C	-0.1	.	.	.	-2.0	.
O=C(Nc1c2c(nn1-c1ccc(F)cc1)CS(=O)(=O)C2)C1CCCC1	0.5	3.5	11.8	-20.8	3.8	-0.9
CCOC(=O)C1=NN(C(=O)c2ccc(C)cc2)C(O)(c2ccc(Cl)cc2)C1 (centres undefined)	49.0*	-6.2	9.9	-4.1	-2.4	?
Cc1ccc(Sc2ccc(N3CCCC(C(=O)Nc4ccc(F)c(Cl)c4)C3)nn2)cc1 (centres undefined)	0.5	.	8.4	.	-2.7	0.2
CCCCC(=O)NC(c1ccccc1)c1ccc2cccnc2c1O (centres undefined)	0.9	0.3	-10.6	-3.2	-1.6	1.3
CCOc1ccc(CN2CCC(n3nccc3NC(=O)CCCc3ccccc3)CC2)cc1	0.6	-132.4*	3.7	3.8	-3.3	-0.5
Cc1cccc(C)c1NC(=O)CN(C)CC(=O)Nc1cc(Cl)ccc1C#N	0.4	-1.5	-6.7	-7.3	34.4*	0.0
COc1ccc(S(=O)(=O)N2CCC(C(=O)Nc3ccc(Oc4ccccc4)cc3)CC2)cc1OC	-0.1	.	23.6	.	32.3*	-0.8
Cc1nccc(-c2cc(-c3ccc(Cl)cc3Cl)no2)n1	-0.3	-2.7	9.3	-2.2	32.8*	-0.4
CN1C(C(=O)NCc2ccc(OC(F)(F)F)cc2)CC2Cn3c(nc4cc(Cl)c(Cl)cc43)C21 (centres undefined)	-0.7	?	4.0	-78.7*	6.1	0.7
COc1cccc(CC(=O)Nc2nc(-c3ccc(F)c(F)c3)cs2)c1	-0.1	-3.9	-11.8	-93.5*	-9.5	1.7
CN(C)CCNS(=O)(=O)c1ccc2c3c(cccc13)C(=O)N2	1.0	5.1	7.4	5.0	40.2*	-0.6
N#Cc1nc(COc2ccc(-c3ccccc3)cc2)oc1NCCCN1CCOCC1	0.7	14.0	29.5	?	-5.3	1.8
CCn1c(C)nc2cc(C(=O)n3cc(C(=O)c4cc(F)ccc4O)cn3)ccc21	1.0	.	.	.	30.2*	.
COc1ccc(-n2c(NN)nc3sc4c(c3c2=O)CCCC4)cc1	-1.2	-8.4	4.7	4.5	5.8	0.5
SMILES	TRHR ag	hERG WT inh	TRPML1 blocker	KCNH2 3.1 block	TRHR enhancer	TRPML1 ag
O=C(COC(=O)C1=COCCO1)Nc1cc(Cl)c(Cl)cc1Cl	.	-6.6	-1.1	10.4	.	1.8
Cc1ccc(NC(=O)c2ncn(CCCN(CCCn3cnc(C(=O)Nc4ccc(C)c(C)c4)n3)Cc3ccc4[nH]ccc4c3)n2)cc1C	.	-90.6*	19.1	-77.1*	.	-0.4
COc1ccc(N2CCN(C(c3ccccc3OC)c3nnnn3C3CCCC3)CC2)cc1 (centres undefined)	-0.4	5.1	?	-6.1	-3.5	79.4*
COc1cccc(N2C(=O)Nc3ccc(Br)cc3C2(O)C(=O)NCCN(C)C)c1 (centres undefined)	0.4	0.3	-1.0	4.5	-16.7	0.8
O=[S+]([O-])(c1ccc2c(c1)OCCO2)N1CCN([S+](=O)([O-])c2c(F)cc(Br)cc2F)CC1	-0.3	.	.	.	-2.5	.
Cc1ccc(N=Cc2cc(Cl)cc(Cl)c2O)nc1	1.0	-333.3*	2.6	1.6	-0.7	0.6
COc1cccc(-c2nnc(NC(=O)c3cccc(F)c3)o2)c1	-0.3	-3.7	20.1	1.7	33.2*	0.5
COCC(=O)N(Cc1cc2cc(C)ccc2[nH]c1=O)c1ccc(C)c(C)c1	0.1	9.7	-5.3	14.6	30.8*	0.9
COc1ccc(CNC(=O)CCCn2ncn3c(cc4occc43)c2=O)cc1	-0.3	2.4	-7.5	-114.2*	-9.2	0.3
CN1C(=O)Cc2cc(S(=O)(=O)NCc3c(F)cccc3Cl)ccc21	0.1	0.1	12.9	-11.2	1.9	0.0
CC(C)(C)OC(=O)NCc1nnc(C(C(=O)OCc2ccccc2)c2ccccc2)s1 (centres undefined)	-0.6	.	.	.	0.8	.
CCCn1cnc2cc(NCc3ccc(Br)cc3)ccc21	0.2	14.2	-5.4	-83.3*	0.9	-0.8
Cc1ccccc1C1CC(c2ccc(Br)cc2)Nc2nc(N)nn21 (centres undefined)	1.0	1.4	-3.9	7.7	40.2*	4.3
COC(=O)c1ccc(-n2c(C)cc(C(=O)CSc3ccc(NC(C)=O)cc3)c2C)cc1	0.9	2.3	-10.2	-119.6*	-2.9	3.9
O=C(/C=C/c1ccc(Cl)c([N+](=O)[O-])c1)Nc1cccc(NC(=O)c2ccco2)c1	0.1	.	-5.6	-14.2	-2.1	1.6
CC(C)C1C(=O)CC(c2ccccc2)NC1c1ccccc1 (centres undefined)	-0.5	4.4	.	-2.6	0.7	.
COCCNC(=O)CN(C(=O)CCC(=O)Nc1ccccn1)c1ccc(C)cc1	-0.3	1.1	-9.0	1.4	-3.2	-0.1
CCOc1ccc(C(=O)Nc2ccccc2OCc2cc(=O)n3ccccc3n2)cc1	0.2	.	2.0	.	3.7	1.2
O=C(NCc1ccccc1)C1(C(F)(F)F)C/C(=C\Cc2ccccc2)CCCO1 (centres undefined)	.	.	19.7	.	.	1.5
